# Measured values from PubChem BioAssay AID1159580 (chemical genetic matrix, 2015).
# The campaign covered roughly 5,500 compounds. About 2,000 (36%) were called active. Not shown: some 18% with an inconclusive outcome. The list shows a part of the results. Values without a mark were called inactive. Cut-off read from the data, not from the text of the source: active = normalized growth mostly below about 0.91 (no sharp cut-off); inconclusive = no clear call, values can overlap the other calls; inactive = mostly above about 0.92.
# Assay: chemical genetic growth profiling, strain panel (AID 1159580);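 note: tested at 20 µM; growth read once vehicle control cultures reached saturation at 30 °C; 1 = growth at the plate median or of vehicle wells; lower values mean less growth of the strain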
# Conditions: growth OD
# [1] = S. cerevisiae deletion strains, locus YAL013W, strain DEP1, stronger effect = lower value
# [2] = S. cerevisiae deletion strains, locus YBR229C, strain ROT2, stronger effect = lower value
# [3] = S. cerevisiae deletion strains, locus YDL101C, strain DUN1, stronger effect = lower value
# [4] = S. cerevisiae deletion strains, locus YDR150W, strain NUM1, stronger effect = lower value
# [5] = S. cerevisiae deletion strains, locus YEL061C, strain CIN8, stronger effect = lower value
# [6] = S. cerevisiae deletion strains, locus YGR078C, strain PAC10, stronger effect = lower value
# [7] = S. cerevisiae deletion strains, locus YGR229C, strain SMI1, stronger effect = lower value
# [8] = S. cerevisiae deletion strains, locus YHR030C, strain SLT2, stronger effect = lower value
# [9] = S. cerevisiae deletion strains, locus YJR043C, strain POL32, stronger effect = lower value
# [10] = S. cerevisiae deletion strains, locus YJR075W, strain HOC1, stronger effect = lower value
# [11] = S. cerevisiae deletion strains, locus YKL190W, strain CNB1, stronger effect = lower value
# [12] = S. cerevisiae deletion strains, locus YLR039C, strain RIC1, stronger effect = lower value
# [13] = S. cerevisiae deletion strains, locus YLR262C, strain YPT6, stronger effect = lower value
# [14] = S. cerevisiae deletion strains, locus YMR263W, strain SAP30, stronger effect = lower value
# [15] = S. cerevisiae deletion strains, locus YMR307W, strain GAS1, stronger effect = lower value
# [16] = S. cerevisiae deletion strains, locus YNL153C, strain GIM3, stronger effect = lower value
# [17] = S. cerevisiae deletion strains, locus YNL322C, strain KRE1, stronger effect = lower value
# [18] = S. cerevisiae deletion strains, locus YPL055C, strain LGE1, stronger effect = lower value
# [19] = S. cerevisiae deletion strains, locus YPL241C, strain CIN2, stronger effect = lower value
# [20] = S. cerevisiae strains, strain wild type, stronger effect = lower value
smiles,measurement,setting,value
COC(=O)c1c(Cl)c(Cl)c(C(=O)OC)c(Cl)c1Cl,normalized growth,[1],0.991
same,normalized growth,"S. cerevisiae deletion strains, locus YBR021W, strain FUR4, stronger effect = lower value",0.972
same,normalized growth,[2],1
same,normalized growth,"S. cerevisiae deletion strains, locus YCL029C, strain bik1, stronger effect = lower value",1.01
same,normalized growth,"S. cerevisiae deletion strains, locus YDL035C, strain GPR1, stronger effect = lower value",1.01
same,normalized growth,"S. cerevisiae deletion strains, locus YDL074C, strain BRE1, stronger effect = lower value",0.927
same,normalized growth,[3],0.978
same,normalized growth,"S. cerevisiae deletion strains, locus YDL134C, strain PPH21, stronger effect = lower value",0.998
same,normalized growth,"S. cerevisiae deletion strains, locus YDL185W, strain tfp1, stronger effect = lower value",1.01
same,normalized growth,"S. cerevisiae deletion strains, locus YDL192W, strain arf1, stronger effect = lower value",1
same,normalized growth,"S. cerevisiae deletion strains, locus YDR101C, strain arx1, stronger effect = lower value",0.995
same,normalized growth,[4],1
same,normalized growth,"S. cerevisiae deletion strains, locus YDR162C, strain NBP2, stronger effect = lower value",0.997
same,normalized growth,"S. cerevisiae deletion strains, locus YDR318W, strain mcm21, stronger effect = lower value",1
same,normalized growth,"S. cerevisiae deletion strains, locus YDR388W, stronger effect = lower value",1
same,normalized growth,"S. cerevisiae deletion strains, locus YDR502C, strain sam2, stronger effect = lower value",0.999
same,normalized growth,[5],0.999
same,normalized growth,"S. cerevisiae deletion strains, locus YER110C, stronger effect = lower value",1
same,normalized growth,"S. cerevisiae deletion strains, locus YER155C, strain BEM2, stronger effect = lower value",0.984
same,normalized growth,"S. cerevisiae deletion strains, locus YER167W, strain BCK2, stronger effect = lower value",0.998
same,normalized growth,"S. cerevisiae deletion strains, locus YGL078C, strain dbp3, stronger effect = lower value",1.01
same,normalized growth,"S. cerevisiae deletion strains, locus YGL086W, strain mad1, stronger effect = lower value",0.998
same,normalized growth,"S. cerevisiae deletion strains, locus YGL248W, strain PDE1, stronger effect = lower value",1.01
same,normalized growth,[6],0.987
same,normalized growth,"S. cerevisiae deletion strains, locus YGR135W, strain pre9, stronger effect = lower value",0.994
same,normalized growth,[7],0.988
same,normalized growth,"S. cerevisiae deletion strains, locus YGR252W, strain gcn5, stronger effect = lower value",0.944
same,normalized growth,[8],0.971
same,normalized growth,"S. cerevisiae deletion strains, locus YHR079C, strain IRE1 (second series), stronger effect = lower value",1
same,normalized growth,"S. cerevisiae deletion strains, locus YHR094C, strain hxt1, stronger effect = lower value",1
same,normalized growth,"S. cerevisiae deletion strains, locus YHR129C, strain ARP1, stronger effect = lower value",0.996
same,normalized growth,"S. cerevisiae deletion strains, locus YHR200W, strain rpn10, stronger effect = lower value",1
same,normalized growth,"S. cerevisiae deletion strains, locus YIL066C, strain RNR3, stronger effect = lower value",0.984
same,normalized growth,"S. cerevisiae deletion strains, locus YIL073C, strain SPO22, stronger effect = lower value",1.03
same,normalized growth,"S. cerevisiae deletion strains, locus YIL125W, strain kgd1, stronger effect = lower value",0.994
same,normalized growth,"S. cerevisiae deletion strains, locus YIR030C, strain dcg1, stronger effect = lower value",1.01
same,normalized growth,"S. cerevisiae deletion strains, locus YJL095W, strain BCK1, stronger effect = lower value",0.962
same,normalized growth,"S. cerevisiae deletion strains, locus YJL134W, strain LCB3, stronger effect = lower value",1
same,normalized growth,"S. cerevisiae deletion strains, locus YJL168C, strain set2, stronger effect = lower value",1
same,normalized growth,"S. cerevisiae deletion strains, locus YJL187C, strain SWE1 (second series), stronger effect = lower value",1.01
same,normalized growth,[9],0.969
same,normalized growth,[10],0.978
same,normalized growth,"S. cerevisiae deletion strains, locus YKL009W, strain mrt4, stronger effect = lower value",0.987
same,normalized growth,"S. cerevisiae deletion strains, locus YKL068W, stronger effect = lower value",0.996
same,normalized growth,"S. cerevisiae deletion strains, locus YKL085W, strain MDH1 (second series), stronger effect = lower value",0.995
same,normalized growth,"S. cerevisiae deletion strains, locus YKL085W, strain MDH1, stronger effect = lower value",0.995
same,normalized growth,[11],0.998
same,normalized growth,"S. cerevisiae deletion strains, locus YKR001C, strain vps1, stronger effect = lower value",1.03
same,normalized growth,[12],1.24
same,normalized growth,"S. cerevisiae deletion strains, locus YLR058C, strain SHM2, stronger effect = lower value",1
same,normalized growth,"S. cerevisiae deletion strains, locus YLR102C, strain apc9, stronger effect = lower value",1.01
same,normalized growth,[13],1.18
same,normalized growth,"S. cerevisiae deletion strains, locus YLR268W, strain sec22, stronger effect = lower value",0.992
same,normalized growth,"S. cerevisiae deletion strains, locus YLR330W, strain CHS5, stronger effect = lower value",1
same,normalized growth,"S. cerevisiae deletion strains, locus YLR342W, strain FKS1 (second series), stronger effect = lower value",1.01
same,normalized growth,"S. cerevisiae deletion strains, locus YLR371W, strain rom2, stronger effect = lower value",1.01
same,normalized growth,"S. cerevisiae deletion strains, locus YLR418C, strain cdc73, stronger effect = lower value",0.929
same,normalized growth,"S. cerevisiae deletion strains, locus YML016C, strain PPZ1, stronger effect = lower value",0.993
same,normalized growth,"S. cerevisiae deletion strains, locus YML032C, strain rad52, stronger effect = lower value",1.01
same,normalized growth,"S. cerevisiae deletion strains, locus YML124C, strain tub3, stronger effect = lower value",1.01
same,normalized growth,"S. cerevisiae deletion strains, locus YMR078C, strain ctf18, stronger effect = lower value",1.01
same,normalized growth,"S. cerevisiae deletion strains, locus YMR223W, strain ubp8, stronger effect = lower value",1
same,normalized growth,[14],0.987
same,normalized growth,[15],0.972
same,normalized growth,"S. cerevisiae deletion strains, locus YNL067W, strain RPL9B, stronger effect = lower value",0.985
same,normalized growth,"S. cerevisiae deletion strains, locus YNL128W, strain TEP1, stronger effect = lower value",1
same,normalized growth,[16],1
same,normalized growth,"S. cerevisiae deletion strains, locus YNL233W, strain BNI4, stronger effect = lower value",1.01
same,normalized growth,"S. cerevisiae deletion strains, locus YNL250W, strain rad50, stronger effect = lower value",1.01
same,normalized growth,"S. cerevisiae deletion strains, locus YNL271C, strain bni1, stronger effect = lower value",1.01
same,normalized growth,"S. cerevisiae deletion strains, locus YNL298W, strain CLA4, stronger effect = lower value",0.997
same,normalized growth,"S. cerevisiae deletion strains, locus YNL307C, strain MCK1, stronger effect = lower value",0.998
same,normalized growth,[17],0.994
same,normalized growth,"S. cerevisiae deletion strains, locus YNR052C, strain pop2, stronger effect = lower value",1.02
same,normalized growth,"S. cerevisiae deletion strains, locus YOL006C, strain TOP1, stronger effect = lower value",0.914
same,normalized growth,"S. cerevisiae deletion strains, locus YOL012C, strain htz1",0.967
same,normalized growth,"S. cerevisiae deletion strains, locus YOL147C, strain pex11, stronger effect = lower value",1.01
same,normalized growth,"S. cerevisiae deletion strains, locus YOR061W, strain CKA2, stronger effect = lower value",0.999
same,normalized growth,"S. cerevisiae deletion strains, locus YOR069W, strain VPS5, stronger effect = lower value",1
same,normalized growth,"S. cerevisiae deletion strains, locus YOR136W, strain idh2, stronger effect = lower value",1
same,normalized growth,"S. cerevisiae deletion strains, locus YOR144C, strain elg1, stronger effect = lower value",1
same,normalized growth,"S. cerevisiae deletion strains, locus YOR184W, strain ser1, stronger effect = lower value",0.989
same,normalized growth,"S. cerevisiae deletion strains, locus YOR316C, strain cot1, stronger effect = lower value",1
same,normalized growth,[18],0.937
same,normalized growth,[19],0.99
same,normalized growth,"S. cerevisiae deletion strains, locus YPR119W, strain clb2, stronger effect = lower value",1
same,normalized growth,"S. cerevisiae deletion strains, locus YPR141C, strain kar3, stronger effect = lower value",1.01
same,normalized growth,"S. cerevisiae deletion strains, locus YPR163C, strain tif3, stronger effect = lower value",1
same,normalized growth,"S. cerevisiae deletion strains, locus YPR167C, strain met16, stronger effect = lower value",0.995
same,normalized growth,"S. cerevisiae deletion strains, strain wtn01, stronger effect = lower value",0.998
same,normalized growth,[20],0.991
COC(=O)c1c(C)[nH]c(C)c1C(C)=O,normalized growth,[1],1.03
same,normalized growth,[2],1.01
same,normalized growth,[3],0.968
same,normalized growth,[4],1.01
same,normalized growth,[5],1.01
same,normalized growth,[6],1.03
same,normalized growth,[8],1.05
same,normalized growth,"S. cerevisiae deletion strains, locus YHR087W, strain rtc3, stronger effect = lower value",1.03
same,normalized growth,"S. cerevisiae deletion strains, locus YJL187C, strain SWE1, stronger effect = lower value",0.995
same,normalized growth,[9],0.976
same,normalized growth,[10],0.999
same,normalized growth,[11],1.01
same,normalized growth,[12],1.07
same,normalized growth,"S. cerevisiae deletion strains, locus YLR058C, strain SHM2 (second series), stronger effect = lower value",1
same,normalized growth,"S. cerevisiae deletion strains, locus YLR085C, strain ARP6, stronger effect = lower value",1.18
same,normalized growth,[13],1.02
same,normalized growth,"S. cerevisiae deletion strains, locus YML094W, strain GIM5, stronger effect = lower value",1.04
same,normalized growth,"S. cerevisiae deletion strains, locus YMR219W, strain ESC1, stronger effect = lower value",1.01
same,normalized growth,[14],1
same,normalized growth,[15],1.03
same,normalized growth,[16],0.994
same,normalized growth,"S. cerevisiae deletion strains, locus YNL298W, strain CLA4 (second series), stronger effect = lower value",1.01
same,normalized growth,[17],1.01
same,normalized growth,"S. cerevisiae deletion strains, locus YNR030W, strain Alg12, stronger effect = lower value",1.04
same,normalized growth,[18],1.05
same,normalized growth,[19],1.08
same,normalized growth,"S. cerevisiae deletion strains, locus YPR135W, strain CTF4, stronger effect = lower value",1.36 [resistant] (active)
same,normalized growth,[20],1.01
COC(=O)c1c(C)[nH]c(C)c1C(=O)c1ccccc1Cc1ccccc1,normalized growth,"S. cerevisiae deletion strains, locus YAL040C, strain CLN3, stronger effect = lower value",0.995
same,normalized growth,"S. cerevisiae deletion strains, locus YCL061C, strain MRC1 (second series), stronger effect = lower value",1
same,normalized growth,"S. cerevisiae deletion strains, locus YDR363W, strain ESC2, stronger effect = lower value",1.02
same,normalized growth,"S. cerevisiae deletion strains, locus YER002W, strain NOP16, stronger effect = lower value",0.984
same,normalized growth,[6],0.989
same,normalized growth,[7],1.06
same,normalized growth,[16],0.987
same,normalized growth,"S. cerevisiae deletion strains, locus YNL175C, strain NOP13, stronger effect = lower value",0.986
same,normalized growth,"S. cerevisiae deletion strains, locus YNL197C, strain WHI3, stronger effect = lower value",0.983
same,normalized growth,"S. cerevisiae deletion strains, locus YNL224C, strain SQS1, stronger effect = lower value",0.983
same,normalized growth,[17],1.01
same,normalized growth,"S. cerevisiae deletion strains, locus YOR083W, strain WHI5 (second series), stronger effect = lower value",0.964
same,normalized growth,[18],1.01
same,normalized growth,[19],1
